Screening data deposited in PubChem BioAssay by National Center for Advancing Translational Sciences (NCATS).
EPAC1 antagonist – EPAC1 (human) antagonism | EPAC1 GEF assay, Rap1b-BODIPY-GDP exchange fluorescence | Potency, µM (highest dose often 115 µM), usual class: inhibitors | 360,000 tested, 0.14% active | AID 720709; note: nearly all actives have a fitted effect of over 50% in size
USP1-UAF1 inh – inhibitors of human USP1/UAF1 deubiquitinase; O94782; AID 743255; recombinant USP1/UAF1, Ub-Rhodamine cleavage fluorescence; 390,000 tested, 0.23% active; Potency, µM (doses to about 57.1 µM), usual class: inhibitors; note: nearly all actives have a fitted effect of over 60% in size
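USP1/UAF1 complex at 1 nM was preincubated with compound for 15 min at room temperature, then Ub-Rho substrate (150nM final) was added. Fluorescence (480/540 nm) was read kinetically, 6 reads every 60 seconds.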
EPAC2 antagonist – blocks human EPAC2 exchange factor | Q8WZA2 | EPAC2 GEF exchange of Rap1B-BODIPY-GDP, fluorescence | Potency, µM (series often up to 114 µM), actives largely listed as inhibitors | 360,000 tested, 0.18% active | AID 720708; note: nearly all actives have a fitted effect of over 45% in size
EPAC1 ag – agonists of human EPAC1; Potency, µM (top dose mostly 154 µM), most hits filed as activators; EPAC1 agonist qHTS, biochemical assay; response scale: 100% = response to 6.5 mM cAMP; 360,000 tested, 0.073% active; AID 720707; note: nearly all actives have a fitted effect of over 60% in size
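Normalized to 6.5 mM cAMP, activity reflects EPAC1-catalysed release of BODIPY-GDP from Rap1B, followed kinetically over 30 min at 480 nm excitation, 540 nm emission. Reaction contained 100 nM EPAC1, 250 nM Rap1B-BODIPY-GDP, 50 uM GDP.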
EPAC2 agonist – EPAC2 (human) agonism. Q8WZA2. Potency, µM (series often up to 154 µM), hits mostly activators. EPAC2 activation, biochemical qHTS; response scale: 100% = 6.5 mM cAMP response. 360,000 tested, 0.079% active; note: nearly all actives have a fitted effect of over 50% in size
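qHTS, titration series. 100 nM EPAC2 / 250 nM Rap1B-BODIPY-GDP / 50 uM GDP; RT; ex 480/em 540 nm, 5-min reads to 30 min. Norm. to 6.5 mM cAMP = activation.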
VDR inhibitor – blocks the human vitamin D receptor; P11473; 400,000 tested, 0.93% active; VDR-SRC2-3 peptide fluorescence polarization, 2 h; Potency, µM, usual class: inhibitors
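Reagent solutions, kept cold and dark, are dispensed first; compounds are then pinned in at 23 nl, plates briefly spun, and incubated 2 h at ambient temperature. Inhibition of VDR–SRC2-3 peptide binding is read by fluorescence polarization.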
USP1 UbRho – validation of human USP1/UAF1 inhibitors; shares compounds with VDR inhibitor; Ub-Rhodamine cleavage, fluorescence kinetic read; Potency, µM (series often up to 114 µM), most hits filed as inhibitors; 50 tested, 50% active; AID 540327
VDR confirm – inhibits human vitamin D receptor, primary hit validation; shares compounds with VDR inhibitor; VDR-coactivator inhibition assay, qHTS confirmation; 840 tested, 89% active; Potency, µM, most hits filed as inhibitors
VDR FP – blocks human VDR-coactivator binding in fluorescein assay | shares compounds with VDR inhibitor | 840 tested, 48% active | VDR-coactivator binding, fluorescein fluorescence polarization | AID 602200 | Potency, µM (titrated, usually from 57.1 µM), hits mostly inhibitors
VDR bla reporter – VDR (human) inhibition, cell-based beta-lactamase validation; 840 tested, 23% active; AID 602202; Potency, µM (series often up to 46.1 µM), usual class: inhibitors; VDR beta-lactamase reporter cells, FRET ratio; cells co-treated with VDR agonist LG190178; shares compounds with VDR inhibitor
VDR viability – cytotoxic in counter-screen for VDR inhibitors | shares compounds with VDR inhibitor | cytotoxicity counter-screen, cell viability, qHTS | Potency, µM (highest dose often 48.3 µM), hits mostly cytotoxic | 840 tested, 18% active; note: nearly all actives have a fitted effect of over 75% in size
Each line names hits and unclear results; the compound was inactive in the other large screens (follow-up assays come after a bar, where shown). Compounds with a hit are over-represented: about 1.2% of the library has one in this group of screens. Calls come from the whole dose curve; as a rule, active = well fitted curve in the direction sought with a large enough effect; inconclusive = small, poorly fitted or top-dose-only effect, or another doubt; inactive = no such curve, though single readings can be large; an effect the other way counts as inactive or inconclusive.

Cc1ccc(NC(=O)c2ccccc2NS(=O)(=O)c2ccc(Cl)s2)cc1	none
O=C(C=Cc1ccc2c(c1)OCO2)C=Cc1ccc2c(c1)OCO2	USP1-UAF1 inh inconclusive (no result: VDR inhibitor)
O=C(CCN1CCOCC1)c1ccc(Br)cc1	VDR inhibitor 22µM | VDR confirm 24 | VDR FP inconclusive | VDR bla reporter inconclusive | VDR viability inconclusive
c1ccc(-c2nnc3sc(-c4ccncc4)nn23)cc1	none
CSc1nc(Nc2ccc(Cl)cc2)c(C#N)c(=O)[nH]1	none
c1ccc(C(CN2CCOCC2)c2ccccc2)cc1	none
O=C1C(c2c(O)[nH]c3ccccc23)=Nc2ccccc21	VDR inhibitor inconclusive
Cc1cc(C)c(C#N)c(=N)o1	VDR inhibitor 45µM | VDR confirm inconclusive | VDR FP inconclusive | VDR bla reporter inactive | VDR viability inactive
CCOC(=O)C1=C(C)N=C2SC(C(=O)OC)=CC(=O)N2C1c1ccc(F)cc1 (stereo unspecified)	VDR inhibitor 22.4µM | VDR confirm 13.4 | VDR FP inconclusive | VDR bla reporter inactive | VDR viability inconclusive
COc1cccc(NC(=O)CCC(=O)Nc2cccc(OC)c2)c1	none
C=CCn1c(O)c(C2=c3ccccc3=NC2=O)c2ccccc21	VDR inhibitor 20µM | VDR confirm 16.8 | VDR FP inconclusive | VDR bla reporter inconclusive | VDR viability inconclusive
O=C(O)CN1C(=O)/C(=C\C(Br)=C\c2ccccc2)SC1=S	EPAC1 antagonist inconclusive, EPAC2 antagonist inconclusive, VDR inhibitor 35.5µM | VDR confirm inconclusive | VDR FP inactive | VDR bla reporter inconclusive | VDR viability inconclusive
O=C(O)CN1C(=O)/C(=C\c2cc(Br)ccc2OCc2ccc(Cl)cc2Cl)SC1=S	USP1-UAF1 inh inconclusive, VDR inhibitor 45µM | VDR confirm 17 | VDR FP 18µM | VDR bla reporter inactive | VDR viability inconclusive
CCCN1CCC(=O)N(CCSc2ccc(Br)cc2)CC1	none (no result: EPAC1 antagonist, USP1-UAF1 inh, EPAC2 antagonist, EPAC1 ag, EPAC2 agonist)
COc1ccc([N+](=O)[O-])c(S(=O)(=O)c2ccccc2)n1	VDR inhibitor 32µM | VDR confirm 15 | VDR FP inconclusive | VDR bla reporter 18µM | VDR viability 16µM
COc1ccc(/C=C/c2nnc(NC(=O)COc3ccc(Cl)cc3)s2)cc1	none (no result: EPAC1 antagonist, USP1-UAF1 inh, EPAC2 antagonist, EPAC1 ag, EPAC2 agonist)
COc1cccc(C(=O)C(C#N)=C(SC)SC)c1	VDR inhibitor 39.8µM | VDR confirm 10.6 | VDR FP inconclusive | VDR bla reporter inconclusive | VDR viability 13µM
CC(C)(C)c1ccc(C(=O)CC(Sc2ccc(Cl)cc2)C(=O)O)cc1 (stereo unspecified)	USP1-UAF1 inh inconclusive, VDR inhibitor 10µM | VDR confirm 10.6 | VDR FP 3.16µM | VDR bla reporter inactive | VDR viability inconclusive
O=C1NC(=O)/C(=C/c2ccc(-c3ccc(F)cc3O)o2)S1	VDR inhibitor 13µM (no result: EPAC1 antagonist, USP1-UAF1 inh, EPAC2 antagonist, EPAC1 ag, EPAC2 agonist) | USP1 UbRho 53µM
CC(C)c1nnc(NC(=O)c2nc(S(=O)(=O)Cc3ccccc3F)ncc2Cl)s1	VDR inhibitor 20µM | VDR confirm 8.44 | VDR FP 3.16µM | VDR bla reporter 18.4µM | VDR viability 20.6µM
C/C(=C\C(=O)c1cccnc1)Nc1ccc(O)cc1	none
O=[N+]([O-])c1ccc(/C=C2\CCC(C3=CCCC3)=C2N2CCOCC2)cc1	VDR inhibitor inconclusive | VDR confirm inconclusive | VDR FP inconclusive | VDR bla reporter inconclusive | VDR viability inactive
CCOC(=O)c1cc(-c2ccccc2)sc1NC(=O)c1ccc(OC)cc1	VDR inhibitor 50µM | VDR confirm 30 | VDR FP 13µM | VDR bla reporter inactive | VDR viability inactive
O=C(Oc1ccccc1/C=C\C(=O)c1cc2ccccc2o1)c1ccccc1	VDR inhibitor inconclusive | VDR confirm 4 | VDR FP inconclusive | VDR bla reporter inconclusive | VDR viability inactive
COc1cccc(C(=O)Oc2ccccc2/C=C\C(=O)c2cc3ccccc3o2)c1	VDR inhibitor inconclusive | VDR confirm 2.8 | VDR FP 3.2µM | VDR bla reporter inconclusive | VDR viability inactive
Cc1cccc(C(=O)Nc2ccc(C(=O)/C=C/c3ccncc3)cc2)c1	VDR inhibitor 15.8µM | VDR confirm 7.52 | VDR FP 6.31µM | VDR bla reporter inconclusive | VDR viability inconclusive
CC(C)Oc1ccc(C(=O)CCN2CCCCC2)cc1	VDR inhibitor inconclusive | VDR confirm 7.08 | VDR FP 3.16µM | VDR bla reporter inconclusive | VDR viability inactive
Cc1ccc(CN(Cc2cc3cc(C)ccc3[nH]c2=O)Cc2nnnn2Cc2ccccc2)cc1	none (no result: EPAC1 antagonist, USP1-UAF1 inh, EPAC2 antagonist, EPAC1 ag, EPAC2 agonist)
CN(C)CCCN(C(=O)c1ccc([N+](=O)[O-])s1)c1nc2cc3c(cc2s1)OCCO3	USP1-UAF1 inh inconclusive, EPAC2 antagonist inconclusive, EPAC2 agonist inconclusive
COc1cccc(CCn2c(N)cc(=O)[nH]c2=S)c1OC	none (no result: EPAC1 antagonist, USP1-UAF1 inh, EPAC2 antagonist, EPAC1 ag, EPAC2 agonist)
O=C(CCc1nnc2n(Cc3ccccc3Cl)c(=O)c3ccccc3n12)Nc1ccccc1	none (no result: EPAC1 antagonist, EPAC2 antagonist, EPAC1 ag, EPAC2 agonist)
COc1ccc(C(=O)n2nnc3ccccc32)cc1OC	VDR inhibitor 50µM | VDR confirm inconclusive | VDR FP inconclusive | VDR bla reporter inactive | VDR viability inactive
O=C(O)CN1C(=O)/C(=C/C=C/c2ccccc2)SC1=S	none
CSc1nnc(NC(=O)c2nc(S(=O)(=O)Cc3ccccc3F)ncc2Cl)s1	VDR inhibitor 20µM | VDR confirm 5.97 | VDR FP 7.94µM | VDR bla reporter 7.31µM | VDR viability 11.2µM
COc1ccc(C(=O)n2nnc3ccccc32)cc1Br	none
COc1cccc(NC2=C(C#N)C(=O)NC(c3cccc(OC)c3O)S2)c1 (stereo unspecified)	VDR inhibitor inconclusive
